Results published in PubChem BioAssay (EPA / NIEHS).
Active and inactive are the calls of the source. Rule for the calls: active = hit-call score of the fitted dose curve at least 0.9, where 1 is the maximum; inactive = score below 0.9.

Assay: CCTE_Shafer_MEA_dev_inter_network_spike_interval_mean: CCTE's Neural Network Formation Assay for Mean Inter-network Spike Interval, Shafer Lab (AID 2284047)
Protocol: CCTE_Shafer_MEA_dev assay is conducted using Axion Biosystems 48 well microelectrode array (MEA) plates and Maestro recording system. Each well of the MEA plate contains a grid of 16 microelectrodes embedded in the culture surface. Electrically active cells, such as neurons, can be cultured over the electrodes, and electrical activity in these cells can be recorded extracellularly. The spontaneous firing of neurons is captured from each electrode on a microsecond timescale providing both temporally and spatially precise data. […] The CCTE_Shafer_MEA_dev assay uses primary cultures of rat cortical neurons. Recordings are made on days post-plating 5, 7, 9 and 12. As these cultures mature over time, neural networks develop functional activity and form cohesive networks in which electrical activity can be highly coordinated. CCTE_Shafer_MEA_dev_inter_network_spike_interval_mean is 1 of 19 assay components of the CCTE_Shafer_MEA_dev assay. It measures the average time interval between network spikes (temporally-clustered groups of actional potential firing across multiple electrodes) as the average time between peaks of consecutive network spikes during a recording in a microelectrode array (MEA) using Axion Biosystems Maestro 768 channel amplifier with the AxIS adaptive spike detector. To collapse across multiple recordings made on days post-plating 5, 7, 9 and 12, the trapezoidal area-under-the-curve of the component is calculated.Data from the assay component CCTE_Shafer_MEA_dev_inter_network_spike_interval_mean was analyzed into 1 assay endpoint. This assay endpoint, CCTE_Shafer_MEA_dev_inter_network_spike_interval_mean, was analyzed in the negative analysis fitting direction relative to DMSO as the negative control and baseline of activity. Using a type of functional reporter, gain or loss-of-signal activity can be used to understand electrical activity.
On the day prior to culture, each well was coated thoroughly with 150 uL of 0.05% polyethyleneimine (PEI, Sigma Cat P3143) in 50 mM HEPES (Sigma Cat H7523) at a pH of 8. The plate was incubated at 37C for one hour. PEI was rinsed out with 500 uL of sterile water three times. Plates were stored at 4C until the day of culture. This culture was plated at a seeding density of 1.5 x 10^5 cells/well on a 48-well MEA plate, prepared as described above. Cells were administered via a 25 uL media/laminin ([…]; Sigma Cat L2020-1MG) drop directly onto the microelectrode array, as adding the cells with the laminin results in better attachment than pre-coating with laminin. After 2 hours, an additional 475 uL of cortical media was added and the cells returned to the incubator. Exposure starts at day 0 of plating and is continued over twelve days of network development until the experiment is terminated. Cells are fed with fresh medium on DIV 5 and 9, following the recordings on those days. The entire volume of media in the well is exchanged and any vehicle or compound treatment is renewed. Complete details are found in OP-NHEERL/ISTD/SBB/TJS/2015-03-r0 (available on request, email shafer.tim@epa.gov). Measurement of the electrical activity is non-invasive, and recordings can be made from the same plate over multiple different days of the culture. In cortical neurons, this allows for the measurement of extracellular action potentials over the period during which networks form in the MEA plate.

outcome, inactive:
Cc1[nH]n(C)c(=O)c1C(=O)c1ccc(C(F)(F)F)cc1S(C)(=O)=O, CCCCCC=C(C)C(CC)CCO (stereo not drawn), C[C@@H]1CCO[C@H]2Cn3cc(C(=O)NCc4ccc(F)cc4F)c(=O)c(O)c3C(=O)N12, CC(=O)N[C@@H](CC(=O)O)C(=O)O, CCc1ccccc1, CC(C)c1nn(C(=O)NC(C)(C)C)c(=O)n1N, O=C1CC2(CCCC2)CC(=O)N1CCCCN1CCN(c2ncccn2)CC1, c1ccc2c(c1)ccc1c3ccccc3ccc21, Brc1cc(Br)c(Oc2cc(Br)c(Br)cc2Br)cc1Br, CCCCCC(C)(CC)C(=O)NC (stereo not drawn), CN(C)CCCn1cc(C2=C(c3c[nH]c4ccccc34)C(=O)NC2=O)c2ccccc21, BrC1CC(Br)CC(Br)CC(Br)CC(Br)CC(Br)C1 (stereo not drawn), [O]=[V]([OH])([OH])[OH], CC(CNC(=S)[S-])NC(=S)[S-].[Zn+2] (stereo not drawn), C[C@@H]1CC[C@@H](C(C)(C)O)[C@H](O)C1, c1cc2c3c(c1)ccc1cccc(c13)C2, F, CC(C)O
